Screening results (PubChem BioAssay)
Sampled rows, rich in hits. Any-hit rate of the full collection: about 3.2%.
PGC1a acetyl inh: modulators of PGC1a acetylation; inhibition, % at 15.6 µM; AID 651687; actives 0.17% (n = 350,000); U2OS PGC1a acetylation, AlphaScreen anti-acetyl-lysine; with virally co-expressed GCN5 acetyltransferase;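 active = every replicate shows inhibition of at least 40%; inconclusive = mean inhibition at least 40% but some replicate below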;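 also: 0% = neutral control wells and 100% = positive control wells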
INS-1E GSIS act: GLuc luminescence reporter in INS-1E cells, primary screen for activators of glucose-dependent secretion of insulin | INS-1E GLuc reporter insulin secretion, 2-3 h | activation, % at 16.6 µM | actives 0.61% (n = 370,000);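 active = lowest replicate activation of at least 40%, so every replicate reaches that level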;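 also: 0% = median of neutral control wells and 100% = median of IBMX positive control wells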
Ecoli rRNA inh: selective bacterial rRNA inhibition in E. coli | E. coli WT GFP vs humanized-ribosome RFP mutants, fluorescence, 24 h; stronger effect = lower value; DMSO median 0, no signal -100 | GFP signal change (wild-type ribosome), % (concentration not given with the values) | actives 1.6% (n = 350,000) | AID 720706;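 active = significant combined selectivity score with lowered wild-type GFP, culture density cut under 30%, mutant RFP and density less affected; inactive = any of these conditions unmet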
CaV13 ICDI inh: Primary screen for inhibitors of IQ motif and Ca2+-dependent inactivation inhibitor domain binding in CACNA1D, Förster resonance energy transfer in living cells, … | HEK cells, CFP/YFP FRET ICDI-IQ, plate reader, 10 min; percent FRET-ratio fall versus neutral wells | inhibition, % at 12.3 µM | actives 0.098% (n = 340,000);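 active = mean replicate inhibition of at least 30% and at least 1% of replicates passing that level; inconclusive = only one of the two criteria is met; inactive = neither criterion is met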;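 also: 0% = median of the neutral control wells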
DENV2 CPE rescue: inhibitors of DENV2 cytopathic effect | CPE inhibition, % at 9.99 µM | DENV2-infected cells, cytopathic effect rescue, plate reader | actives 1.7% (n = 350,000); in the data active = CPE inhibition above about 20%, passing the limit was not always enough; inconclusive = no clear call, values can overlap the other calls; tested in BHK-21 cells;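 also: 0% = median of neutral control wells and 100% = median of positive control wells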
ERAP1 HTS inh: inhibitors of human ERAP1 aminopeptidase; recombinant ERAP1, Leu-AMC fluorescence, 60 min; inhibition, % at 10.7 µM; actives 0.15% (n = 340,000); AID 652197;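 active = mean replicate inhibition of at least 30%, or all replicates individually reaching that 30% level; inactive = mean below 30% and not every replicate reaching it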;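 also: 0% = neutral control wells and 100% = L-leucinethiol positive control wells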
Target sequence (Q9NZ08 whole entry, looked up): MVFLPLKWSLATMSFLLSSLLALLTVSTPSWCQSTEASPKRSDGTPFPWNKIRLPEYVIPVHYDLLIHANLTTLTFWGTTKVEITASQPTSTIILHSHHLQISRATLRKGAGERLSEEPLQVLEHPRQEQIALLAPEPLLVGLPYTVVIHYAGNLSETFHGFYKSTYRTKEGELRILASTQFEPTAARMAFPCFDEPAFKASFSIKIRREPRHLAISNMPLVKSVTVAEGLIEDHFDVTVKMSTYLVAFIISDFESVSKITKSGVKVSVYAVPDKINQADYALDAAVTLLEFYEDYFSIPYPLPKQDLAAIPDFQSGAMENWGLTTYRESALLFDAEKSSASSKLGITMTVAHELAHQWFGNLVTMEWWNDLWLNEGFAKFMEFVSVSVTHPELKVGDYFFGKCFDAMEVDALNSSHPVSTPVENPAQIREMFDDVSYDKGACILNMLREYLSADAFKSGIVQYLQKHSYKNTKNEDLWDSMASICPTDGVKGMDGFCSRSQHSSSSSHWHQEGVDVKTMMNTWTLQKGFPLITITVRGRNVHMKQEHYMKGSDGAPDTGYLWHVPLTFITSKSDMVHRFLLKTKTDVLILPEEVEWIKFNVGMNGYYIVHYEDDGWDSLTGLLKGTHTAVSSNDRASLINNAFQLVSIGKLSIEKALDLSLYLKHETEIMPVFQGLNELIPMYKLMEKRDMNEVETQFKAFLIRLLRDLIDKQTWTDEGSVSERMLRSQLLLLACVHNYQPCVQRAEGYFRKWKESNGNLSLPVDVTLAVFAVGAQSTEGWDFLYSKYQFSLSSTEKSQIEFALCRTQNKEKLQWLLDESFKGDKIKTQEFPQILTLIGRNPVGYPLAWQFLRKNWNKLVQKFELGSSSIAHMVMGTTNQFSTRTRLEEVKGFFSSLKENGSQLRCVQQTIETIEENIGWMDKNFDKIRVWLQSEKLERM
Active calls of the source: *; u = inconclusive; x = no result given.

SMILES | PGC1a acetyl inh | INS-1E GSIS act | Ecoli rRNA inh | CaV13 ICDI inh | DENV2 CPE rescue | ERAP1 HTS inh
COc1cc(OC)nc(Oc2ccccc2C(=O)Oc2ccc(Cl)cc2)n1 | -17.2 | -0.6 | -14.5 | -7.2 | 1.0 | -0.2
C[C@@H]1CCCCO[C@@H](CN(C)C(=O)Nc2ccc(C(F)(F)F)cc2)[C@H](C)CN([C@H](C)CO)C(=O)c2cc(NS(=O)(=O)c3ccc(F)cc3)ccc2O1 | -1.0 | 6.7 | 5.1 | x | 69.1* | -3.3
COc1ccccc1C(=O)NC(=S)Nc1ccc2[nH]c(=O)[nH]c2c1 | -4.8 | 44.5* | -2.2 | -7.1 | 3.0 | -1.4
CC(=O)c1ccc(N2CCN(S(=O)(=O)c3ccc(-c4cc(C)no4)s3)CC2)cc1 | 8.5 | -1.9 | 3.7 | -1.5 | 4.9 | -0.3
C[C@@H]1CN([C@H](C)CO)C(=O)CCCn2nncc2CO[C@@H]1CN(C)S(=O)(=O)c1ccc(Oc2ccccc2)cc1 | -4.9 | 8.5 | 2.7 | -10.0 | -12.7 | 2.5
O=C(O)C1=CC[C@@H](c2ccc(Cl)cc2)N(S(=O)(=O)c2ccc(Cl)cc2)[C@H]1c1ccc(F)cc1 | 10.2 | 13.1 | -42.5 | 39.3* | 15.8 | 7.5
COc1ccc(NC(=O)N(C)C[C@H]2OCCCC[C@@H](C)Oc3ccc(NC(=O)C4CCCCC4)cc3C(=O)N([C@@H](C)CO)C[C@@H]2C)cc1 | -13.3 | -8.3 | -2.1 | x | -7.9 | 1.1
Cc1cc(C=O)c(C)n1-c1ccc(Cl)c(C(=O)O)c1 | 0.6 | -4.0 | 8.7 | -1.0 | 1.9 | 31.7*
CC(NC(=O)C12CC3CC(CC(C3)C1)C2)C(=O)N/N=C/C1=C(N2CCOCC2)C(=C\c2ccccc2)/CC1 (stereo unspecified) | x | -11.3 | 3.1 | -2.4 | 133.4* | 3.4
CCN1CCN(CCNC(=O)c2ccc(/C=C3\Sc4ccccc4N(Cc4ccccc4F)C3=O)cc2)CC1 | -19.6 | 135.5 | -56.0 | -7.7 | -7.2 | x
O=c1oc2c(CN3CCCCC3)c(O)ccc2cc1-c1nc2ccccc2[nH]1 | -8.6 | -2.2 | 25.0 | 34.7* | x | -11.1
CN(C)C(=O)C[C@@H]1CC[C@@H](NC(=O)c2ccc(F)cc2)[C@H](CO)O1 | 17.0 | 12.8 | 1.4 | x | 45.2* | 2.9
Cc1noc(C)c1NC(=O)Nc1ccc2c(c1)C(=O)N([C@H](C)CO)C[C@@H](C)[C@H](CN(C)Cc1ccc(C(=O)O)cc1)O2 | 9.3 | -3.5 | 5.4 | x | 9.9 | -0.7
O=C(NOCc1ccccc1)c1coc(-c2ccccc2)n1 | 6.7 | -0.3 | -26.4* | -5.8 | -3.0 | -1.3
C[C@@H]1CN([C@H](C)CO)C(=O)c2cccc(NC(=O)c3ccncc3)c2O[C@@H]1CN(C)Cc1ccc(C(=O)Nc2ccccc2N)cc1 | -11.2 | 10.7 | 8.8 | x | -1.9 | -1.9
CN1c2ccc(-c3cccc(C#N)c3)cc2[C@@H]2[C@@H](CCN2C(=O)c2ccc(F)cc2)[C@@H]1CO | 1.0 | -14.1 | -5.8 | x | 14.0 | -0.6
CC(C)(C)C1CCC(=NOC(=O)c2ccc(F)cc2)CC1 (stereo unspecified) | 5.2 | -31.3 | -41.4* | 2.4 | 1.2 | -0.3
C[C@H]1CN([C@@H](C)CO)C(=O)c2cc(C#Cc3ccccc3F)cnc2O[C@H]1CN(C)C(=O)Cc1cccnc1 | 3.6 | -6.8 | 1.5 | x | 3.0 | 4.0
C[C@H]1CN([C@@H](C)CO)C(=O)c2cc(NC(=O)CCCN(C)C)ccc2O[C@@H]1CN(C)Cc1ccccc1 | 20.3 | 18.5 | 4.8 | x | -2.1 | 3.0
COc1ccc(S(=O)(=O)N(C)C[C@H]2Oc3ccc(NS(=O)(=O)c4ccc(C)cc4)cc3CC(=O)N([C@H](C)CO)C[C@@H]2C)cc1 | 5.4 | -0.8 | -0.5 | x | -5.8 | x
CCC(=O)N1C[C@H](C)[C@@H](OC)CN(C)C(=O)c2ccc(NC(=O)C3CC3)cc2OC[C@@H]1C | -3.8 | 6.0 | 2.2 | x | 39.7* | 2.3
Cc1cccc(S(=O)(=O)N2CC[C@@H]3[C@H]2c2cc(-c4ccc(C#N)cc4)ccc2N(C)[C@H]3CO)c1 | 0.5 | 5.4 | 0.7 | x | 12.6 | 3.6
CN(C)C(=O)C[C@@H]1CC[C@H]2[C@@H](COc3ccc(NC(=O)C4CCCCC4)cc3C(=O)N2C)O1 | 7.8 | 10.1 | 0.2 | x | 9.7 | 1.5
Nc1ccc(N2CCOCC2)c(S(=O)(=O)Nc2cc(Cl)ccc2Cl)c1 | x | 10.7 | -25.8* | -2.6 | -5.7 | 3.6
Cc1ccc(SCC(=O)NNC(=O)c2cncc(Br)c2)cc1 | -2.5 | 12.0 | 4.7 | -5.2 | 33.6* | -1.1
COc1ccccc1-c1c(C(F)(F)F)oc2cc(OC(=O)c3ccccc3[N+](=O)[O-])ccc2c1=O | -1.4 | x | x | -4.2 | x | x
